Results as given in PubChem BioAssay AID463173 (ICCB-Longwood Screening Facility, Harvard Medical School, 2010).
Among all 52,000 compounds or so, about 4,300 (8.3%) were called active. Rule as the data show it: active = survival mostly below about 52% (no sharp cut-off); inactive = mostly above about 56%. Shown is part of a subset that was picked to be rich in actives.

tested on: DeltatarO mutant; experiment: S. aureus survival, RN4220 and DeltatarO strains – OD600, teichoic acid synthesis inhibitors, primary screen (AID 463173); details: S. aureus RN4220 wild type/DeltatarO growth, OD600, 18 h, hits give low values, screened at 18.75 µg/mL (by protocol)

Row | Compound | survival
1 | Cc1cc2oc(=O)cc(C)c2c2occ(-c3ccc(Cl)cc3)c12 | 72% (inactive)
2 | CCc1ccccc1NC(=O)Cn1c(=O)n(CCCS(=O)(=O)C2CCCCC2)c(=O)c2ccccc21 | 86% (inactive)
3 | Cc1ccc(S(=O)(=O)N(C)c2ccc3sc(C)nc3c2)cc1 | 91% (inactive)
4 | Cc1ccc(Sc2c(C)nn(C(=O)COc3ccccc3Br)c2C)cc1 | 88% (inactive)
5 | O=C(NCCc1ccccc1)c1ccc2c(c1)N(Cc1ccc(F)cc1Cl)C(=O)CS2 | 55% (active)
6 | CCCc1cc(=O)[nH]c(Nc2cc(Cl)ccc2OC)n1 | 68% (inactive)
7 | CCN(CC)C(=O)c1c(NC(=O)c2ccccc2F)sc2c1CCC(C(C)(C)C)C2 (centres undefined) | -8% (active)
8 | CCc1ccc(NC(=O)c2ccc(NS(=O)(=O)c3c(C)noc3C)cc2)cc1 | 48% (inactive)
9 | Cc1ccc(-c2noc(CN(C(=O)c3ccc(C(C)(C)C)cc3)C(C)C)n2)cc1 | -4% (active)
10 | CCOc1ccccc1N1CC(c2nc3ccccc3n2CCOc2ccccc2OC)CC1=O (centres undefined) | 95% (inactive)
11 | CCOC(=O)c1ccc(NC(=O)c2nc(S(=O)(=O)Cc3ccccc3)ncc2Cl)cc1 | -2% (active)
12 | O=C(NCc1ccccc1Cl)c1cc2c(s1)-c1ccccc1SC2 | 65% (inactive)
13 | COc1ccc(C2c3cc(OC)c(OC)cc3CC(=O)N2c2ccc(C)c(F)c2)cc1 (centres undefined) | 79% (inactive)
14 | CCOc1cccc(C2c3c(oc4ccccc4c3=O)C(=O)N2c2nc(C)c(C(=O)OC)s2)c1 (centres undefined) | 51% (inactive)
15 | COCCNc1c(-c2ccccc2)nc2cc(C)ccn12 | 69% (inactive)
16 | Cc1cc(NS(=O)(=O)c2ccc(NC(=O)COc3ccc(Cl)cc3)cc2)nc(C)n1 | 54% (inactive)
17 | CCOC(=O)c1cnc(NCc2ccc(Cl)cc2)c2ccccc12 | 91% (inactive)
18 | CCCCCOc1ccccc1CN1C(=O)C(=O)c2cc(C)ccc21 | 151% (inactive)
19 | COc1ccc(-c2nc(CSCC(=O)NCCc3ccc(OC)c(OC)c3)c(C)o2)cc1 | 79% (inactive)
20 | CCc1ccc(NC(=O)C2CCN(c3nnc(-n4c(C)ccc4C)s3)CC2)cc1 | 79% (inactive)
21 | Cc1ccc2c(c1)c1c(c(=O)n(-c3ccccc3C)c(=O)n1Cc1ccccc1F)n2C | 73% (inactive)
22 | CCCOc1ccc(-c2nc(SC)[nH]c(=O)c2C#N)cc1OC | 79% (inactive)
23 | CCOc1ccc(CNC(=O)c2cnc3sc(N4CCOCC4)nn3c2=O)cc1 | 81% (inactive)
24 | O=C(NCc1cccc(Br)c1)c1cccn1-c1nnc(N2CCCCC2)s1 | 78% (inactive)

Row | Compound | survival
25 | COc1ccc(-c2nc3c(c(SCC(=O)N4CCCCC4)n2)Cc2cc(C)ccc2O3)cc1 | 84% (inactive)
26 | Cc1ccccc1C1CC(=O)Nc2ccc3ccccc3c21 (centres undefined) | 93% (inactive)
27 | O=C(NCCc1ccccc1)c1cnc2sc(N3CCOCC3)nn2c1=O | 100% (inactive)
28 | Cc1c(CN2CCOCC2)c(=O)n(-c2ccccc2)n1C | 87% (inactive)
29 | N#Cc1ccccc1NC(=O)CC1Nc2ccccc2NC1=O (centres undefined) | 98% (inactive)
30 | CCC(=O)N1c2ccccc2CC1C(=O)NCCc1ccccc1 (centres undefined) | 69% (inactive)
31 | Cc1cccc(-n2cnc3cc(C(=O)NCc4ccccc4Cl)ccc32)c1 | 72% (inactive)
32 | O=C(c1ccccc1)N(C(=O)c1ccccc1)c1ccccn1 | 71% (inactive)
33 | COc1ccc(N2CC(NC(=O)c3ccc(OC(C)C)cc3)CC2=O)cc1 (centres undefined) | 0% (active)
34 | COc1cccc(CNC(=O)Cn2cc3c(n2)-c2c(oc(C(=O)N4CCCC4)c2C)CC3)c1 | 76% (inactive)
35 | CCCn1c(=O)c2sccc2n2c(CCCC(=O)NC3CCC(C)CC3)nnc12 (centres undefined) | 100% (inactive)
36 | O=C(Nc1ccccc1C(=O)OCc1cc(=O)n2ccsc2n1)c1ccccc1Cl | 60% (inactive)
37 | Cc1ccc(CNC(=O)CCCn2c(=O)c3ccccc3n(CC(=O)Nc3ccc(C)c(C)c3)c2=O)cc1 | 78% (inactive)
38 | Cc1cccc(NC(=O)C2CCCN(S(=O)(=O)c3cccc4nonc34)C2)c1C (centres undefined) | 119% (inactive)
39 | CC(=O)Nc1ccc(NC(=O)CCSCCc2ccccn2)cc1 | 135% (inactive)
40 | CCOc1ccccc1CNC(=O)Cn1nc(C)c2nn(-c3ccc(Cl)cc3)c(C)c2c1=O | 101% (inactive)
41 | Cc1sc(NC(=O)C2c3ccccc3Oc3ccccc32)c(C(=O)OC(C)C)c1C | 59% (inactive)
42 | O=S(=O)(c1ccccc1)c1cccc(S(=O)(=O)N2CCCC2)c1 | 86% (inactive)
43 | CCC(Sc1nnc(-c2ccc(F)cc2)c(-c2ccc(F)cc2)n1)C(=O)NC1CCCC1 (centres undefined) | 75% (inactive)
44 | Cc1cc2cc(CCNS(=O)(=O)c3ccc(Br)cc3)c(=O)[nH]c2cc1C | 48% (inactive)
45 | COc1ccc(N2CCN(S(=O)(=O)c3csc(C(N)=O)c3)CC2)cc1 | 90% (inactive)
46 | O=C(CSc1nc2cc(C(=O)NC3CCCC3)ccc2c(=O)n1CC1CCCO1)c1ccc(F)cc1 (centres undefined) | 96% (inactive)
47 | COc1cc(CN(C(=O)c2oc3ccccc3c2C)C2CCS(=O)(=O)C2)cc(OC)c1OC (centres undefined) | 55% (inactive)
48 | COCCCNC(=O)c1ccc(Cn2c(=O)c3cccn3c3cccnc32)cc1 | 70% (inactive)

Row | Compound | survival
49 | COc1ccc(NC(=O)C2=CC(c3cccs3)=NS(=O)(=O)N2C)cc1 | 94% (inactive)
50 | COc1ccc(CCNC(=O)Cn2cc(C(=O)c3ccccc3)c(=O)c3ccc(C)nc32)cc1OC | 124% (inactive)
51 | Cc1cccc(NC(=O)Cn2c(=O)sc3ccccc32)c1 | 109% (inactive)
52 | COc1ccc(CNC(=O)Cn2c(=O)nc(-c3ccccc3F)c3cc(Cl)ccc32)cc1 | 72% (inactive)
53 | COc1ccc(CNC(=O)CSc2nc3cc4c(cc3cc2C#N)OCCO4)cc1 | 96% (inactive)
54 | COc1ccccc1CNC(=O)CSc1ncc2c(n1)-c1ccc(Cl)cc1N(Cc1ccccc1)S2(=O)=O | 32% (active)
55 | CCc1ccc(NC(=O)CC2C(=O)N(c3ccc(Cl)cc3)C(=O)N2Cc2cccs2)cc1 (centres undefined) | 60% (inactive)
56 | Cc1ccc2[nH]c(C)c(CCNC(=O)c3cc4cc(Br)ccc4oc3=O)c2c1 | 37% (active)
57 | COc1ccc(OC)c(NC(=O)CSC2=Nc3ccccc3C3=NC(CCC(=O)NCc4ccccc4)C(=O)N23)c1 (centres undefined) | 0% (active)
58 | Cc1ccc(C)c(N2CCN(C(=O)c3cc(C)nc4c3c(C)nn4-c3cccc(F)c3)CC2)c1 | 8% (active)
59 | CCOc1ccc(-c2cc(NC(=O)Nc3ccccc3C(F)(F)F)c(C(=O)OC)s2)cc1 | 60% (inactive)
60 | CCc1nc(SC)ncc1C(=O)NCc1cccc(Br)c1 | 89% (inactive)
61 | CCOc1ccc(CNC(=O)Cn2cc3c(n2)-c2c(oc(C(=O)N4CCOCC4)c2C)CC3)cc1 | 72% (inactive)
62 | Cc1ccccc1Cn1c(=O)n(Cc2ccc3c(c2)OCO3)c(=O)c2oc3ccccc3c21 | 110% (inactive)
63 | CCN1CCN(c2ncc3c(n2)CCN(Cc2ccc(Br)s2)C3)CC1 | 76% (inactive)
64 | CC(Sc1oc(-c2cccs2)nc1S(=O)(=O)c1ccccc1)c1ccccc1 (centres undefined) | 44% (active)
65 | CCn1nc(C)c2c(-c3ccccc3)cc(=O)n(C(C)C(=O)NCCc3ccc(OC)c(OC)c3)c21 (centres undefined) | 92% (inactive)
66 | COc1ccc(CCNC(=O)CSc2nc3nc(C)c(Cc4ccc(C)cc4)c(C)n3n2)cc1OC | 55% (inactive)
67 | O=S(=O)(Nc1ccccn1)c1cccs1 | 83% (inactive)
68 | COc1ccc(-c2cc(C(=O)Nc3c(C)n(C)n(-c4ccccc4)c3=O)no2)cc1OC | 59% (inactive)
69 | CC(=O)N1CCc2c(sc3nc(SCC(C)C)n(-c4ccc(F)c(Cl)c4)c(=O)c23)C1 | 63% (inactive)
70 | CCCCN1CC(c2nc3ccccc3n2CCCCOc2cc(C)ccc2C)CC1=O (centres undefined) | 15% (active)
71 | CCCCNC(=O)CSc1nc(-c2ccc(OC)cc2)cc(C(F)(F)F)n1 | 66% (inactive)
72 | CC1(C)Cc2ccccc2C(=NCCC(=O)O)N1 | 79% (inactive)

Row | Compound | survival
73 | CCOc1ccc(-n2nc(CO)c(C(=O)NCc3cccnc3)n2)cc1 | 44% (active)
74 | c1ccc(N2CCN(c3ccccc3)C2c2cccs2)cc1 | 67% (inactive)
75 | COc1ccccc1Cc1nc2ccccc2nc1SCC(=O)Nc1cc(Cl)ccc1OC | 73% (inactive)
76 | CCn1ccc2c(OCC(=O)Nc3ccccc3C)cccc2c1=O | 8% (active)
77 | Cc1nc(C)c(-c2ccc(SCC(=O)Nc3ccc(Cl)c(Cl)c3)nn2)s1 | 46% (active)
78 | COc1ccccc1CNc1ccc(-c2nc(-c3ccco3)no2)cc1[N+](=O)[O-] | 45% (inactive)
79 | CCOC(=O)Cn1nnnc1CN(Cc1cc2c(C)ccc(C)c2[nH]c1=O)C1CCCCC1 | 88% (inactive)
80 | Fc1ccc(Nc2c3c(nc4ccccc24)CCC3)cc1 | 69% (inactive)
81 | COc1ccc(C2C=C(c3ccccc3)Nc3nc(NC(=O)/C=C/c4ccc(Cl)cc4)nn32)cc1 (centres undefined) | 53% (inactive)
82 | Cc1c(Cl)cccc1-n1ncc(C(=O)NC2CCCC2)c1C1CCN(C(=O)OC(C)(C)C)CC1 | 102% (inactive)
83 | CCN(CC)S(=O)(=O)c1ccc(OC)c(-n2cnnn2)c1 | 65% (inactive)
84 | CCCCN(CC)CCNC(=O)c1nn(C)c2c1CS(=O)(=O)c1ccccc1-2 | 56% (inactive)
85 | CCOc1ccc(S(=O)(=O)Nc2cccc(-c3ccc(N4CCC(C)CC4)nn3)c2)cc1 | 86% (inactive)
86 | Cc1cn2c(=O)cc(COC(=O)COc3ccc(C)c(C)c3)nc2s1 | 67% (inactive)
87 | CCOC(=O)c1ccc(NC(=O)c2cc(=O)c3cc(CC)ccc3o2)cc1 | 62% (inactive)
88 | Cc1ccc(N2CC(NC(=O)C3CC3)CC2=O)cc1C (centres undefined) | 94% (inactive)
89 | Cc1cc(C)c2sc(NC(=O)c3ccc(S(=O)(=O)N4CCCC4)cc3)nc2c1 | 37% (active)
90 | CCOc1ccc(CNCc2c(C(=O)O)n(Cc3ccc(C)cc3)c3cc(C)ccc23)cc1 | 12% (active)
91 | Cc1ccc(S(=O)(=O)c2cn(CC(=O)Nc3ccc(C)c(Cl)c3)c3ccc(C)cc3c2=O)cc1 | 96% (inactive)
92 | COc1ccc(S(=O)(=O)Nc2ccc(-c3cn4ccsc4n3)cc2)cc1C | 128% (inactive)
93 | COc1cccc(NC(=O)Cn2c(=O)n(-c3cccc(OC)c3)c(=O)c3c4c(sc32)CCCC4)c1 | 107% (inactive)
94 | COc1ccccc1CNC(=O)C1CCN(c2ncnc3c2nc2n3CCCCC2)CC1 | 94% (inactive)
